In PubChem BioAssay (Tox21):
“And” between values parts separate entries of the source, which are not always exact repeats. Equal values may be shown once. Inconclusive results are not listed. Some compounds were tested as several samples or in several runs, with calls that do not always agree. The source made the active and inactive calls. Unless noted, calls follow the shape of the full dose curve.

Assay: qHTS assay to identify small molecule antagonists of the estrogen related receptor (ERR) signaling pathway from Tox21 library (AID 1224848; active = well fitted inhibition curve with a large enough effect in the repeat runs; also: nearly all actives have a fitted effect of over 50% in size; also: potency is read from the fitted curve at half-maximal effect)
Conditions: ERR reporter cell line, luciferase antagonist mode, 18 h; series mostly up to 92.4 µM
Method in brief: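 Cells: ERR line, 2,000/well; 6 h preincubation 37 C/5% CO2. Cpd in DMSO via pin tool; 18 h, 37 C. ONE-Glo, 30 min RT, luminescence.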
% is scaled to controls: 0 for no effect and ±100 for the full control effect.

Question: With `COC(C)COC(C)COC(C)CO` (centres undefined) as the compound, how does the Potency read?
Answer: inactive

Question: Which Potency does the source give for `CCC(C)c1ccccc1O` (centres undefined) here?
Answer: inactive

Question: Which Potency does the source give for `O=C(c1ccccc1)c1ccccc1O` here?
Answer: inactive

Question: Which Potency does the source give for `CC1=CC2C3CC(C=C3C)C2C1` (centres undefined) here?
Answer: inactive

Question: For `Nc1ncn([C@@H]2O[C@H](CO)[C@@H](O)[C@H]2O)c(=O)n1`, which Potency is on record?
Answer: 864 nM (active) and 1.19 µM (active)

Question: For `CCC(C)CO` (centres undefined), which Potency is on record?
Answer: inactive

Question: With `Cc1ccc2c(n1)Oc1ccc(C(C)C(=O)OCC(=O)N(C)C)cc1C2` (centres undefined) as the compound, how does the Potency read?
Answer: inactive

Question: For `O=C(/C=C/c1ccccc1)OCc1ccccc1`, which Potency is on record?
Answer: inactive

Question: With `C#C[C@]1(O)CC[C@H]2[C@@H]3CCc4cc(OC)ccc4[C@H]3CC[C@@]21C` as the compound, how does the Potency read?
Answer: inactive

Question: Which Potency does the source give for `CC(C(=O)O)c1cccc(C(=O)c2ccccc2)c1` (centres undefined) here?
Answer: inactive

Question: Which Potency does the source give for `Cc1c(OCC(F)(F)F)ccnc1CS(=O)c1nc2ccccc2[nH]1` (centres undefined) here?
Answer: inactive

Question: Which Potency does the source give for `Clc1nc(Cl)c(Cl)c(Cl)c1Cl` here?
Answer: inactive

Question: Which Potency does the source give for `Cn1cnc([N+](=O)[O-])c1Sc1ncnc2nc[nH]c12` here?
Answer: inactive

Question: With `O=C(Nc1ccc(Cl)cc1)Nc1ccc(Cl)c(Cl)c1` as the compound, how does the Potency read?
Answer: 5.42 µM (active) and 11.9 µM (active)

Question: With `CC(C)Oc1ccc2c(=O)c(-c3ccccc3)coc2c1` as the compound, how does the Potency read?
Answer: inactive

Question: For `CCCCC/C=C/C=C/C=O`, which Potency is on record?
Answer: inactive and 54.5 µM (active)

Question: Which Potency does the source give for `Cc1cccc(C(=O)O)c1` here?
Answer: inactive

Question: For `CCCCC(CC)COCC1CO1` (centres undefined), which Potency is on record?
Answer: inactive

Question: Which Potency does the source give for `O=C(COc1ccc(Cl)cc1)N1CCN(Cc2ccc3c(c2)OCO3)CC1` here?
Answer: 27.3 µM (active) and 18.8 µM (active)

Question: For `O=[N+]([O-])c1ccc2c(c1)Cc1ccccc1-2`, which Potency is on record?
Answer: inactive

Question: With `CC(C)OB(OC(C)C)OC(C)C` as the compound, how does the Potency read?
Answer: inactive

Question: Which Potency does the source give for `CC(CCC(=O)O)(c1ccc(O)cc1)c1ccc(O)cc1` here?
Answer: inactive

Question: For `CCCCc1oc2ccccc2c1C(=O)c1cc(I)c(OCCN(CC)CC)c(I)c1`, which Potency is on record?
Answer: 48.9 µM (active) and 29.8 µM (active)

Question: Which Potency does the source give for `CC(=O)C1(C)CC2=C(CCCC2(C)C)CC1C` (centres undefined) here?
Answer: inactive

Question: Which Potency does the source give for `CCOC(=O)C(C#N)=C(c1ccccc1)c1ccccc1` here?
Answer: 48.6 µM (active)

Question: Which Potency does the source give for `C[C@]12CC[C@H]3[C@@H](CCC4=CC(=O)CC[C@@]43C)[C@@H]1CC[C@@H]2C(=O)CO` here?
Answer: 27.3 µM (active) and 26.6 µM (active)

Question: For `C=C(C)C(=O)OCCOC(=O)C(=C)C`, which Potency is on record?
Answer: inactive

Assay: qHTS assay to identify small molecule agonists of the estrogen related receptor (ERR) signaling pathway from Tox21 library (AID 1224849); also: nearly all actives have a fitted effect of over 15% in size
Conditions: ERR reporter cell line, ONE-Glo luciferase, 18 h; at 42.5 µM (top of the series)
Method in brief: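 ERR cells, 6 h pre-incubation 37 C/5% CO2; cpd in DMSO pinned; 18 h 37 C; ONE-Glo added, 30 min RT; luminescence read. Agonist mode, qHTS.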

Question: For `Nc1ncn([C@@H]2O[C@H](CO)[C@@H](O)[C@H]2O)c(=O)n1`, which activity change, positive = activation is on record?
Answer: -50.1% (inactive)

Question: Which activity change, positive = activation does the source give for `Cc1ccc2c(n1)Oc1ccc(C(C)C(=O)OCC(=O)N(C)C)cc1C2` (centres undefined) here?
Answer: 24.3% (active) and 6.58% (inactive)

Question: For `O=C(/C=C/c1ccccc1)OCc1ccccc1`, which activity change, positive = activation is on record?
Answer: 33.8% (active)

Question: For `C#C[C@]1(O)CC[C@H]2[C@@H]3CCc4cc(OC)ccc4[C@H]3CC[C@@]21C`, which activity change, positive = activation is on record?
Answer: -12.2% (inactive)

Question: Which activity change, positive = activation does the source give for `CC(C(=O)O)c1cccc(C(=O)c2ccccc2)c1` (centres undefined) here?
Answer: 0.181% (inactive)

Question: With `Cc1c(OCC(F)(F)F)ccnc1CS(=O)c1nc2ccccc2[nH]1` (centres undefined) as the compound, how does the activity change, positive = activation read?
Answer: -8.69% (active)

Question: With `Cn1cnc([N+](=O)[O-])c1Sc1ncnc2nc[nH]c12` as the compound, how does the activity change, positive = activation read?
Answer: 8.83% (inactive)

Question: With `O=C(Nc1ccc(Cl)cc1)Nc1ccc(Cl)c(Cl)c1` as the compound, how does the activity change, positive = activation read?
Answer: -29.5% (inactive)

Question: Which activity change, positive = activation does the source give for `CC(C)Oc1ccc2c(=O)c(-c3ccccc3)coc2c1` here?
Answer: 38.2% (active) and 33.2% (active)

Question: Which activity change, positive = activation does the source give for `O=C(COc1ccc(Cl)cc1)N1CCN(Cc2ccc3c(c2)OCO3)CC1` here?
Answer: -37.2% (inactive)

Question: For `CCCCc1oc2ccccc2c1C(=O)c1cc(I)c(OCCN(CC)CC)c(I)c1`, which activity change, positive = activation is on record?
Answer: -36% (inactive) and -39.6% (inactive)

Question: With `CCOC(=O)C(C#N)=C(c1ccccc1)c1ccccc1` as the compound, how does the activity change, positive = activation read?
Answer: -21.7% (inactive)

Question: For `C[C@]12CC[C@H]3[C@@H](CCC4=CC(=O)CC[C@@]43C)[C@@H]1CC[C@@H]2C(=O)CO`, which activity change, positive = activation is on record?
Answer: -34.2% (inactive)

Same assay, conditions: ERR reporter cell line, ONE-Glo luciferase, 18 h; at 92.4 µM (top of the series)

Question: With `COC(C)COC(C)COC(C)CO` (centres undefined) as the compound, how does the activity change, positive = activation read?
Answer: -7.02% (inactive) and 0.149% (inactive)

Question: For `CCC(C)c1ccccc1O` (centres undefined), which activity change, positive = activation is on record?
Answer: -6.99% (inactive) and 2.48% (inactive)

Question: With `O=C(c1ccccc1)c1ccccc1O` as the compound, how does the activity change, positive = activation read?
Answer: -0.602% (inactive) and -1.04% (inactive)

Question: Which activity change, positive = activation does the source give for `CC1=CC2C3CC(C=C3C)C2C1` (centres undefined) here?
Answer: 0.676% (inactive) and -14.6% (inactive)

Question: Which activity change, positive = activation does the source give for `Nc1ncn([C@@H]2O[C@H](CO)[C@@H](O)[C@H]2O)c(=O)n1` here?
Answer: -55.9% (inactive)

Question: With `CCC(C)CO` (centres undefined) as the compound, how does the activity change, positive = activation read?
Answer: 1.13% (inactive) and -5.81% (inactive)

Question: With `O=C(/C=C/c1ccccc1)OCc1ccccc1` as the compound, how does the activity change, positive = activation read?
Answer: 36.2% (active)

Question: Which activity change, positive = activation does the source give for `C#C[C@]1(O)CC[C@H]2[C@@H]3CCc4cc(OC)ccc4[C@H]3CC[C@@]21C` here?
Answer: -15.3% (inactive)

Question: With `CC(C(=O)O)c1cccc(C(=O)c2ccccc2)c1` (centres undefined) as the compound, how does the activity change, positive = activation read?
Answer: 2.6% (inactive)

Question: With `Cc1c(OCC(F)(F)F)ccnc1CS(=O)c1nc2ccccc2[nH]1` (centres undefined) as the compound, how does the activity change, positive = activation read?
Answer: -7.88% (inactive)

Question: With `Clc1nc(Cl)c(Cl)c(Cl)c1Cl` as the compound, how does the activity change, positive = activation read?
Answer: 4.58% (inactive) and 5.62% (inactive)

Question: With `Cn1cnc([N+](=O)[O-])c1Sc1ncnc2nc[nH]c12` as the compound, how does the activity change, positive = activation read?
Answer: 19.9% (active)

Question: With `O=C(Nc1ccc(Cl)cc1)Nc1ccc(Cl)c(Cl)c1` as the compound, how does the activity change, positive = activation read?
Answer: -26.7% (inactive) and -3.58% (inactive)

Question: Which activity change, positive = activation does the source give for `CCCCC/C=C/C=C/C=O` here?
Answer: -1.92% (inactive) and -41.4% (inactive)

Question: Which activity change, positive = activation does the source give for `Cc1cccc(C(=O)O)c1` here?
Answer: 0.909% (inactive) and 9.04% (inactive)

Question: Which activity change, positive = activation does the source give for `CCCCC(CC)COCC1CO1` (centres undefined) here?
Answer: 1.35% (inactive) and -0.071% (inactive)

Question: For `O=C(COc1ccc(Cl)cc1)N1CCN(Cc2ccc3c(c2)OCO3)CC1`, which activity change, positive = activation is on record?
Answer: -59.3% (inactive)

Question: With `O=[N+]([O-])c1ccc2c(c1)Cc1ccccc1-2` as the compound, how does the activity change, positive = activation read?
Answer: 1.03% (inactive) and -0.93% (inactive)

Question: For `CC(C)OB(OC(C)C)OC(C)C`, which activity change, positive = activation is on record?
Answer: -0.608% (inactive) and 0.13% (inactive)

Question: For `CC(CCC(=O)O)(c1ccc(O)cc1)c1ccc(O)cc1`, which activity change, positive = activation is on record?
Answer: 1.54% (inactive) and 1.03% (inactive)

Question: With `CC(=O)C1(C)CC2=C(CCCC2(C)C)CC1C` (centres undefined) as the compound, how does the activity change, positive = activation read?
Answer: 8.11% (inactive) and 5.11% (inactive)

Question: For `CCOC(=O)C(C#N)=C(c1ccccc1)c1ccccc1`, which activity change, positive = activation is on record?
Answer: -34.2% (inactive)

Question: Which activity change, positive = activation does the source give for `C[C@]12CC[C@H]3[C@@H](CCC4=CC(=O)CC[C@@]43C)[C@@H]1CC[C@@H]2C(=O)CO` here?
Answer: -55.9% (inactive)

Question: With `C=C(C)C(=O)OCCOC(=O)C(=C)C` as the compound, how does the activity change, positive = activation read?
Answer: -0.0914% (inactive) and 4.51% (inactive)
